PubChem BioAssay (Tox21)
Several values for one entry are separate records, joined by “and”; a condition that tells them apart may be missing. Identical values can stand only once. Results filed as inconclusive are left out. Activity calls are given as the source filed them. Unless noted, calls come from the whole dose curve; as a rule, active = well fitted curve in the direction sought with a large enough effect in the repeat runs; inconclusive = weak or mixed curves; inactive = no such curve, though single readings can be large; an effect the other way counts as inactive or inconclusive.

Assays:
[1] = qHTS assay to identify small molecule antagonists of the sonic hedgehog signaling (Shh) pathway (AID 1259369; calls by dose curve; note: nearly all actives have a fitted effect of over 45% in size; note: potency is the fitted concentration of half-maximal effect)
In short: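 NIH/3T3 stable Gli1-Luc clone, 2,000 cells/well, 4hr settle; cpd + conditioned medium 24hr; Luc reagent 30min RT; luminescence.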

[2] = biological target: Androgen receptor (Homo sapiens) (UniProt P10275); test: qHTS assay to identify small molecule agonists of the androgen receptor (AR) signaling pathway in the presence of an antagonist (AID 1259381; calls by dose curve; note: nearly all actives have a fitted effect of over 15% in size)
In short: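 Luminescent ONE-Glo read, 30min at room temperature, follows 16hr compound exposure (15 concentrations) of MDA-kb2 cells at 37C, 0% CO2, with nilutamide added at 3.0uM final.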

[3] = qHTS assay to identify small molecule antagonists of the estrogen receptor beta (ER-beta) signaling pathway - cell viability counter screen (AID 1259382); note: nearly all actives have a fitted effect of over 55% in size; note: potency is the fitted concentration of half-maximal effect;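 for activity change, negative = cytotoxicity: HEK293T cells carrying ER-beta-UAS-bla reporter stimulated with estradiol; series mostly up to about 92 µM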
In short: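 Readout: luminescence, CellTiter-Glo, same wells as bla assay. System: ER-beta-UAS-bla GripTite HEK293T, 2% charcoal-stripped FBS. Exposure: compounds plus 1nM 17-beta-estradiol, 16 hr, 37C.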

[4] = biological target: Estrogen receptor (Homo sapiens) (UniProt P03372); test: qHTS assay to identify small molecule agonists of the estrogen receptor alpha (ER-alpha) signaling pathway in the presence of an antagonist (AID 1259383; calls by dose curve; note: nearly all actives have a fitted effect of over 15% in size; note: potency is the fitted concentration of half-maximal effect; for activation: top concentration of the series differs between compounds)
In short: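 Quantitative HTS confirmation: compounds titrated at 15 concentrations onto estrogen-deprived VM7Luc4E2 cells carrying a four-ERE luciferase construct, with ICI-182,780 present at 10.0nM final. Signal is luminescence after 22hr exposure.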

[5] = qHTS assay to identify small molecule agonists or antagonists of the thyroid stimulating hormone receptor (TSHR) signaling pathway - wild type cell line counter screen (AID 1259384; calls by dose curve)
In short: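 Counter screen in untransfected Hek293: compounds (15-point titration, triplicate) plus phosphodiesterase inhibitor Ro20-1724 added after 18 h plating; 30 min RT. Intracellular cAMP via competitive d2/cryptate immunoassay, 1 h incubation.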

[6] = biological target: Thyrotropin receptor (Homo sapiens) (UniProt P16473); test: qHTS assay to identify small molecule antagonists of the thyroid stimulating hormone receptor (TSHR) signaling pathway (AID 1259385; calls by dose curve; note: nearly all actives have a fitted effect of over 20% in size; note: potency is the fitted concentration of half-maximal effect)
In short: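 Antagonist mode: compound-treated TSHR-expressing HEK293 cells were stimulated with 1.5 ng/mL TSH (final) in presence of Ro20-1724 for 30 min at RT. HTRF cAMP detection after 1 h; each compound tested at 15 concentrations, triplicate.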

[7] = qHTS assay to identify small molecule agonists of the estrogen receptor alpha (ER-alpha) signaling pathway in the presence of an antagonist - cell viability counter screen (AID 1259386);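 note: cells exposed to compounds for 22 h at 37 °C before the viability read; nearly all actives have a fitted effect of over 30% in size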; note: potency is the fitted concentration of half-maximal effect; for activity change, negative = cytotoxicity: series mostly up to about 92 µM
In short: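 The test measures whether compounds kill ER-alpha reporter cells (VM7Luc4E2) under antagonist co-treatment (ICI-182,780, 10.0nM). Fluorescence from CellTiter-Fluor is read after a 22hr exposure.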

[8] = biological target: Progesterone receptor (Homo sapiens) (UniProt P06401); test: qHTS assay to identify small molecule agonists of the progesterone receptor (PR) signaling pathway (AID 1346784; calls by dose curve; note: nearly all actives have a fitted effect of over 30% in size; note: potency is the fitted concentration of half-maximal effect)
In short: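 Seed PR-UAS-bla HEK 293T cells (2% charcoal-stripped FBS), incubate 6 hr at 37C; add compounds in DMSO, 16 hr at 37C; add LiveBLAzer B/G substrate, 2 hr RT; read fluorescence intensity.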

[9] = qHTS assay to identify small molecule antagonists of the progesterone receptor (PR) signaling pathway - cell viability counter screen (AID 1346798); note: nearly all actives have a fitted effect of over 50% in size; note: potency is the fitted concentration of half-maximal effect; for activity change, negative = cytotoxicity: series mostly up to about 92 µM
In short: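 Measures cytotoxicity in parallel with the PR antagonist reporter read: HEK293T PR-UAS-bla cells get compound and R5020 for 16 hr, and remaining viable cells are quantified by CellTiter-Glo luminescence.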

[10] = qHTS assay to identify small molecule antagonists of the TGF-beta/Smad signaling pathway - cell viability counter screen (AID 1346824); note: nearly all actives have a fitted effect of over 50% in size
In short: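 Cytotoxicity counter-screen run in the same wells as the beta-lactamase Smad reporter read: CellTiter-Glo luminescence after 30 min at room temperature. HEK 293T SBE-bla cells had 5 hr compound exposure at 37 C with TGF-beta1 (0.25 ng/mL stock).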

[11] = qHTS assay to identify small molecule agonists of the TGF-beta/Smad signaling pathway - cell viability counter screen (AID 1346829); note: nearly all actives have a fitted effect of over 45% in size; note: potency is the fitted concentration of half-maximal effect; for activity change, negative = cytotoxicity: top concentration of the series differs between compounds
In short: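 Here the cytotoxicity of library compounds is measured in SBE-bla HEK 293T cells treated for 5 hr, using CellTiter-Glo added to wells already read for the beta-lactamase reporter.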

[12] = qHTS assay to identify small molecule agonists of the TGF-beta/Smad signaling pathway (AID 1346859; active = well fitted activation curve with a large enough effect in the signal ratio in the repeat runs, not every such curve was filed as active; the % refers to the signal ratio; note: potency is the fitted concentration of half-maximal effect; for activation: series mostly up to about 77 µM)
In short: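 Beta-lactamase reporter activity downstream of Smad binding elements was measured in stably transfected HEK 293T cells; compounds were incubated for 5 hr, substrate for 2 hr at room temperature.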

[13] = biological target: Thyrotropin-releasing hormone receptor (Homo sapiens) (UniProt P34981); test: qHTS assay to identify small molecule antagonists of the thyrotropin-releasing hormone receptor (TRHR) signaling pathway (AID 1346877; active = well fitted inhibition curve with a large enough effect in the repeat runs, not every such curve was filed as active; note: potency is the fitted concentration of half-maximal effect; for activity, negative = inhibition: series mostly up to about 51 µM)
In short: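 Overnight-plated (18 h, 37 °C) HEK293 cells expressing TRHR were dye-loaded 2 h, treated with compound, then stimulated with TRH at 1 nM final. Fluorescence intensity was captured every second for 3 min.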

[14] = biological target: Thyrotropin-releasing hormone receptor (Homo sapiens) (UniProt P34981); test: qHTS assay to identify small molecule agonists of the thyrotropin-releasing hormone receptor (TRHR) signaling pathway (AID 1346891; calls by dose curve; note: potency is the fitted concentration of half-maximal effect;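 for activation: HEK293 cells expressing TRHR with calcium dye readout; series mostly up to about 58 µM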)
In short: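 Overnight-plated (18 h, 37 °C, 5% CO2) TRHR-Hek293 cells; 2 h calcium dye at 37 °C; compound in DMSO; 3-min kinetic fluorescence read.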

[15] = biological target: Estrogen receptor beta (Homo sapiens) (UniProt Q92731); test: qHTS assay to identify small molecule agonists of the estrogen receptor beta (ER-beta) signaling pathway (AID 1259377; active = well fitted activation curve with a large enough effect in the signal ratio in the repeat runs, not every such curve was filed as active; the % refers to the signal ratio)
In short: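 Screening used GripTite ER-beta-UAS-bla cells held in 2% charcoal-stripped FBS medium. After overnight (16 hr) compound incubation at 37C, beta-lactamase activity was detected with a FRET substrate by fluorescence.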

[16] = biological target: Estrogen receptor beta (Homo sapiens) (UniProt Q92731); test: qHTS assay to identify small molecule antagonists of the estrogen receptor beta (ER-beta) signaling pathway (AID 1259378; active = well fitted inhibition curve with a large enough effect in the signal ratio in the repeat runs, not every such curve was filed as active; the % refers to the signal ratio; note: potency is the fitted concentration of half-maximal effect)
In short: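 Antagonist mode: compounds added to beta-lactamase reporter HEK293T ER-beta-UAS cells stimulated with E2 (1nM final), 16 hr at 37C. LiveBLAzer B/G FRET substrate, 2 hours room temperature, fluorescence read-out.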

[17] = qHTS assay to identify small molecule agonists of the estrogen receptor beta (ER-beta) signaling pathway - cell viability counter screen (AID 1259380); note: nearly all actives have a fitted effect of over 30% in size; note: potency is the fitted concentration of half-maximal effect
In short: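 Measured: luminescence from CellTiter-Glo after 30 min at room temperature, added to wells already read for the LiveBLAzer FRET reporter (2 hr substrate); ER-beta-UAS-bla HEK293T cells had 16 hr compound treatment at 37C, 5% CO2.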

[18] = biological target: Progesterone receptor (Homo sapiens) (UniProt P06401); test: qHTS assay to identify small molecule antagonists of the progesterone receptor (PR) signaling pathway (AID 1346795; active = well fitted inhibition curve with a large enough effect in the signal ratio in the repeat runs, not every such curve was filed as active; the % refers to the signal ratio; note: potency is the fitted concentration of half-maximal effect)
In short: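 Screening used a GripTite HEK293T line with PR-responsive UAS-beta-lactamase. Cells were challenged with compound in the presence of 1 nM R5020 final for 16 hr at 37C; B/G FRET substrate, 2 hr room temperature, fluorescence.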

[19] = qHTS assay to identify small molecule agonists of the androgen receptor (AR) signaling pathway in the presence of an antagonist - cell viability counter screen (AID 1259379); note: nearly all actives have a fitted effect of over 25% in size; note: potency is the fitted concentration of half-maximal effect;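 for activity change, negative = cytotoxicity: MDA-kb2 human breast cancer cells carrying an MMTV luciferase reporter; series mostly up to about 92 µM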
In short: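 MDA-kb2 viability measured by CellTiter-Fluor fluorescence in the same wells as the luciferase signal; nilutamide 3.0uM final; 15-point compound titration; 16 hr at 37C.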

[20] = qHTS assay to identify small molecule agonists of the progesterone receptor (PR) signaling pathway - cell viability counter screen (AID 1346799; calls by dose curve; note: nearly all actives have a fitted effect of over 45% in size; note: potency is the fitted concentration of half-maximal effect)
In short: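 Using the same plates as the PR reporter screen, HEK293T PR-UAS-bla cells received compounds for 16 hr at 37C and were then lysed with CellTiter-Glo; luminescence was read 30 min later at room temperature.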
% is set by controls: 0 for no effect and ±100 for the full control effect.

Chain of Estrogen receptor beta (Homo sapiens) (Q92731 whole entry, looked up): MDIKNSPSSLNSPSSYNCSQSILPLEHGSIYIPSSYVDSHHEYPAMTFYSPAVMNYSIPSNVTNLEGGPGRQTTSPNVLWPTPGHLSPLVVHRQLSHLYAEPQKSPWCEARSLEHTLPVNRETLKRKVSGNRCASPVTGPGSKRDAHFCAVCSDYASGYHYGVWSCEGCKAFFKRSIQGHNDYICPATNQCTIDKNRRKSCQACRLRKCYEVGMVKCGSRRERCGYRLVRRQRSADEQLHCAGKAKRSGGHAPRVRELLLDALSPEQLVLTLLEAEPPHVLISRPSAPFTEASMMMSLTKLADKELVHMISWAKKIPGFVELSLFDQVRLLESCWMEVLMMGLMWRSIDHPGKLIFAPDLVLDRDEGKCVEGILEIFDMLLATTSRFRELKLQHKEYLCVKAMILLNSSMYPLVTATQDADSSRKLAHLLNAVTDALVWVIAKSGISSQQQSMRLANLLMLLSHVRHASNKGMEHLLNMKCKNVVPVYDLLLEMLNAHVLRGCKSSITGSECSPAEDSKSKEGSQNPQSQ
Chain of Progesterone receptor (Homo sapiens) (P06401 whole entry, looked up): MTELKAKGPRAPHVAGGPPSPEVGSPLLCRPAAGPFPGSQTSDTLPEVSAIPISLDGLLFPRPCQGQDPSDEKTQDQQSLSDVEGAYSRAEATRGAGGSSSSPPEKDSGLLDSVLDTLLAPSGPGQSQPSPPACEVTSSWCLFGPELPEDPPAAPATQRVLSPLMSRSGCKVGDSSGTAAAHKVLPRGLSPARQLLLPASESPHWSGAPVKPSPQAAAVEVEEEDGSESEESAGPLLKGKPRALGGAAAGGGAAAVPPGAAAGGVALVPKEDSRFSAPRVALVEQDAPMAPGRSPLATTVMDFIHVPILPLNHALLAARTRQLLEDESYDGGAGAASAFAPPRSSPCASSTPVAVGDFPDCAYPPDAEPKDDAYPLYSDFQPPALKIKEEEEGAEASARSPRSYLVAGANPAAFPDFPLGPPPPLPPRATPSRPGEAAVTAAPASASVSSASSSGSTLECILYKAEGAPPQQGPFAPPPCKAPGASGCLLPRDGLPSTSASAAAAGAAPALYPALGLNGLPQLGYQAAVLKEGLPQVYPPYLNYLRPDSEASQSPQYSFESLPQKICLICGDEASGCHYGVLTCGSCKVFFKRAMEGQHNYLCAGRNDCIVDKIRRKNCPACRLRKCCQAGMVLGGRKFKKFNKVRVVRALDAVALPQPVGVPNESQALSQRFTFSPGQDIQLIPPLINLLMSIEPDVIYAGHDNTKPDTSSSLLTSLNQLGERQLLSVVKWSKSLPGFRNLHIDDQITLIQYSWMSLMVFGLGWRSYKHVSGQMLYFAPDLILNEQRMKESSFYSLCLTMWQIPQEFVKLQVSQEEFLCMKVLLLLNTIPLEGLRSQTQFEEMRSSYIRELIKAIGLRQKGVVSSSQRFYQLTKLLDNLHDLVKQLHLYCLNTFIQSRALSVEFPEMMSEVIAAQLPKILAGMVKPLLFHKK
Chain of Estrogen receptor (Homo sapiens) (P03372 whole entry, looked up): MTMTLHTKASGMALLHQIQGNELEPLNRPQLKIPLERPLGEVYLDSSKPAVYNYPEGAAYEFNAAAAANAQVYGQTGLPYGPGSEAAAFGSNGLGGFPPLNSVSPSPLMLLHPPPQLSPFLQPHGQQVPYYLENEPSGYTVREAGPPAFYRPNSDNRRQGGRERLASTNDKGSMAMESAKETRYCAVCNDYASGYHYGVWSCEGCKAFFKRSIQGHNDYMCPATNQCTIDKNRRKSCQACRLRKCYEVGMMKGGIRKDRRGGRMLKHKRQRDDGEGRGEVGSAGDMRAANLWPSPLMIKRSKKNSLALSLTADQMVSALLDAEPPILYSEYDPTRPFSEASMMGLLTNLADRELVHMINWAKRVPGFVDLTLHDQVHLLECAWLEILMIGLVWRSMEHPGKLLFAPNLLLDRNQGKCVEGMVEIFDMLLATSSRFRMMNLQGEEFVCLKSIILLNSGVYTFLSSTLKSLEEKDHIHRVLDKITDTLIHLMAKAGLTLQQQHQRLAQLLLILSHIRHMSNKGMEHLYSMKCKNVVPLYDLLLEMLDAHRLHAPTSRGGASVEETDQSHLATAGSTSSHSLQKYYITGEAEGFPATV
Chain of Thyrotropin-releasing hormone receptor (Homo sapiens) (P34981 whole entry, looked up): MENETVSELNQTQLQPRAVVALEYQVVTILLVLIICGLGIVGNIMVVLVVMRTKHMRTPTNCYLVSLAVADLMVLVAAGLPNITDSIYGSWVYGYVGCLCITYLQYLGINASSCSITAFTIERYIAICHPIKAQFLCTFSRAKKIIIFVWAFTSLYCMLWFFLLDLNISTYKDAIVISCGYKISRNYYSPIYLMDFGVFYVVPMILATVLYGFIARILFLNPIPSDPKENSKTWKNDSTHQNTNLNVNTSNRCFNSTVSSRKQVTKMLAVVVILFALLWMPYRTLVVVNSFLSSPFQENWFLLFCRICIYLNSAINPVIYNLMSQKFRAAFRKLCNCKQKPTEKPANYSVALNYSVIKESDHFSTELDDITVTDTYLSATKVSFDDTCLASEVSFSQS
Chain of Thyrotropin receptor (Homo sapiens) (P16473 whole entry, looked up): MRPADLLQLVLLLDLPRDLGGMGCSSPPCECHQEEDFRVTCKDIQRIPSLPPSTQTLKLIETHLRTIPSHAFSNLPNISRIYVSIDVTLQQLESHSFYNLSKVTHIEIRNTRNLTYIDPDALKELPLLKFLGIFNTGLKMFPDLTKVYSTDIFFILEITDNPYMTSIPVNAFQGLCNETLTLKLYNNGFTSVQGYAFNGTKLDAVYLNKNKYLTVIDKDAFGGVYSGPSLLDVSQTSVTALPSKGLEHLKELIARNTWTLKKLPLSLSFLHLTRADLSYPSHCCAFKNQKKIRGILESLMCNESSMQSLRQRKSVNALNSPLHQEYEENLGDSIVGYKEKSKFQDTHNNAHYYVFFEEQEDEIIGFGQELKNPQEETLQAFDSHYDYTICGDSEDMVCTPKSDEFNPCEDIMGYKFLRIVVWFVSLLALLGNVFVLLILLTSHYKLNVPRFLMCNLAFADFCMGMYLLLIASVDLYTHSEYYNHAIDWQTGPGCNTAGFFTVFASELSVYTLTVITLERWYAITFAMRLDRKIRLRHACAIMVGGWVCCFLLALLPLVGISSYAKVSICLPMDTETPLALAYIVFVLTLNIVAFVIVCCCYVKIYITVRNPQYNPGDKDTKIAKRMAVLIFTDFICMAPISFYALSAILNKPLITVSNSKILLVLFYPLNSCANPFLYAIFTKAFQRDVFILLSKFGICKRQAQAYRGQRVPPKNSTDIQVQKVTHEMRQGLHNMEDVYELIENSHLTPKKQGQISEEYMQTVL
Chain of Androgen receptor (Homo sapiens) (P10275 whole entry, looked up): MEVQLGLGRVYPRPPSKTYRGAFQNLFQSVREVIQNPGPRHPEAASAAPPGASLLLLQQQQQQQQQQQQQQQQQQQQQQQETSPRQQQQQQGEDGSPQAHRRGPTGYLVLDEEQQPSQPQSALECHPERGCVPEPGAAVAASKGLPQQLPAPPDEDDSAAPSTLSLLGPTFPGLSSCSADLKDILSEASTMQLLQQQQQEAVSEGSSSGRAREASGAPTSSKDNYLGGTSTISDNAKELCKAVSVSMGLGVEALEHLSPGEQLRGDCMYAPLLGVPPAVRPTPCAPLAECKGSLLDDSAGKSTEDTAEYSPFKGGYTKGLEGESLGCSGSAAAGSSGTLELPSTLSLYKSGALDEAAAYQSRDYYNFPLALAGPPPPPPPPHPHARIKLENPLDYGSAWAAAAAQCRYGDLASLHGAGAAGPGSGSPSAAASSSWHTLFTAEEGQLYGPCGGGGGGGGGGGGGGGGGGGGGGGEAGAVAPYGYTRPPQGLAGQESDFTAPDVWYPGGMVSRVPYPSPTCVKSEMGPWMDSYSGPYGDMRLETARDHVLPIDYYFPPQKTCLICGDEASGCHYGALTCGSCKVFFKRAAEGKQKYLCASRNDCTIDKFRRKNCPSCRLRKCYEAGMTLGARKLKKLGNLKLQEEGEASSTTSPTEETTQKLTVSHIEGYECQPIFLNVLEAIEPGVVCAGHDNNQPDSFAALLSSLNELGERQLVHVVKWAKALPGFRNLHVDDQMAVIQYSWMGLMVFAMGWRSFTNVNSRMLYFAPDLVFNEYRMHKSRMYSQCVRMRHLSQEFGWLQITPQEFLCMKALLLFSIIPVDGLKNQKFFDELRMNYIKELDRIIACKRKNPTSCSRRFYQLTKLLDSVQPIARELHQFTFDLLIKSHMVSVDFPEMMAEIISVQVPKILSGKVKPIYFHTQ

Fc1ccc([C@@H]2CCNC[C@H]2COc2ccc3c(c2)OCO3)cc1
inactive: Potency [1] | Potency [2] | Potency [4] | outcome [5] | Potency [6] | Potency [7] | Potency [8] | Potency [9] | Potency [10] | Potency [11] | Potency [12] | Potency [13] | Potency [14]
active: Potency [3] 26.6 µM

COCCCC/C(=N\OCCN)c1ccc(C(F)(F)F)cc1
inactive: Potency [15] | Potency [4] | outcome [5] | Potency [7] | Potency [8] | Potency [10] | Potency [11] | Potency [12]
active: Potency [16] 29.8 µM | Potency [17] 13.3 µM | Potency [6] 29.8 µM

Cc1cc(=O)oc2cc(N(C)C)ccc12
inactive: Potency [1] | outcome [5] | Potency [6] | Potency [10] | Potency [11] | Potency [14]

Cc1oc(-c2ccccc2)nc1CCC(=O)c1ccc(CC2SC(=O)NC2=O)cc1 (stereo not drawn)
active: Potency [17] 6.68 µM
inactive: Potency [1] | outcome [5] | Potency [6] | Potency [9] | Potency [10] | Potency [11] | Potency [13] | Potency [14]

CCC1=C[C@@H]2CN(C1)Cc1c([nH]c3ccccc13)[C@@](C(=O)OC)(c1cc3c(cc1OC)N(C)[C@H]1[C@@](O)(C(=O)OC)[C@H](OC(C)=O)[C@]4(CC)C=CCN5CC[C@]31[C@@H]54)C2
active: Potency [1] 0.0042 µM | Potency [18] 0.944 µM
inactive: Potency [3] | Potency [4] | Potency [8] | Potency [10] | Potency [11] | Potency [12] | Potency [14]

COc1cc(-c2nc(NC(=O)c3cc4cc(C)cc(C)c4n3CC(=O)O)sc2CCC2CCCCC2)c(OC)cc1Cl
inactive: Potency [15] | Potency [2] | Potency [4] | outcome [5] | Potency [7] | Potency [8]
active: Potency [19] 56 µM | Potency [17] 19.9 µM | Potency [3] 39.7 µM | Potency [18] 12.5 µM | Potency [9] 14.1 µM | Potency [20] 11.2 µM | Potency [11] 28.3 µM

O=C(OC[C@H]1O[C@@H](OC(=O)c2cc(O)c(O)c(OC(=O)c3cc(O)c(O)c(O)c3)c2)[C@H](OC(=O)c2cc(O)c(O)c(OC(=O)c3cc(O)c(O)c(O)c3)c2)[C@@H](OC(=O)c2cc(O)c(O)c(OC(=O)c3cc(O)c(O)c(O)c3)c2)[C@@H]1OC(=O)c1cc(O)c(O)c(OC(=O)c2cc(O)c(O)c(O)c2)c1)c1cc(O)c(O)c(OC(=O)c2cc(O)c(O)c(O)c2)c1
inactive: activity change, negative = cytotoxicity [3] -6.33% [at 19 µM] | activation [8] 2.55% [at 19 µM] | activity change, negative = cytotoxicity [9] -7.91% [at 18.9 µM] | activity change, negative = cytotoxicity [20] 9.14% [at 19 µM] | viability change, negative = cytotoxic [10] 3.78% [at 15.8 µM] | activity change, negative = cytotoxicity [11] 7.05% [at 15.8 µM] | activation [12] -3.84% [at 15.8 µM] | activity, negative = inhibition [13] 4.26% [at 10.5 µM] | activation [14] 0.113% [at 11.8 µM]
active: Potency [1] 5.22 µM | Potency [7] 18.5 µM

CCC1OCC(COc2ccc(Oc3ccccc3)cc2)O1 (stereo not drawn)
active: Potency [18] 54.5 µM
inactive: Potency [15] | Potency [19] | Potency [17] | Potency [3] | outcome [5] | Potency [7] | Potency [8] | Potency [10] | Potency [11] | Potency [12] | Potency [13] | Potency [14]

CCC(N)(CO)CO
inactive: Potency [15] | Potency [19] | Potency [17] | Potency [3] | Potency [4] | Potency [7] | Potency [8] | Potency [18] | Potency [9] | Potency [20] | Potency [11] | Potency [12] | Potency [14]

Nc1c2ccccc2nc2ccccc12
active: Potency [17] 2.14 µM and 3.35 µM | Potency [8] 4.79 µM | Potency [12] 23.9 µM
inactive: Potency [1] | Potency [4] | Potency [6] | Potency [7] | Potency [10] | Potency [11]

OCCN(CCO)c1nc(N2CCCCC2)c2nc(N(CCO)CCO)nc(N3CCCCC3)c2n1
active: Potency [1] 2.11 µM | Potency [14] 12 µM
inactive: Potency [2] | Potency [3] | Potency [4] | Potency [10] | Potency [11] | Potency [13]

N=C1N=C(N)c2ccccc21
inactive: Potency [3] | Potency [4] | Potency [7] | Potency [9] | Potency [20] | Potency [10] | Potency [11] | Potency [12] | Potency [13] | Potency [14]
active: Potency [1] 8.63 µM

NNc1nc(-c2ccc(N)cc2)cs1
inactive: Potency [15] | Potency [16] | Potency [4] | outcome [5] | Potency [8] | Potency [18] | Potency [9] | Potency [10] | Potency [11] | Potency [12]
active: Potency [17] 15.4 µM | Potency [7] 30.6 µM

CCCCCCCCOC(=O)c1ccc(O)cc1
active: Potency [17] 54.3 µM and 48.6 µM | Potency [3] 43.1 µM | Potency [4] 54.5 µM
inactive: Potency [15] | Potency [19] | outcome [5] | Potency [6] | Potency [7] | Potency [9] | Potency [10] | Potency [11] | Potency [12]

Cc1ccc(O)c2ncccc12
inactive: Potency [2] | Potency [4] | outcome [5] | Potency [6] | Potency [7] | Potency [8] | Potency [9] | Potency [10] | Potency [11] | Potency [12] | Potency [14]
active: Potency [1] 0.531 µM | Potency [18] 7.5 µM | Potency [13] 5.23 µM

O=C1c2c(O)ccc(Nc3ccc(CCO)cc3)c2C(=O)c2c([N+](=O)[O-])ccc(O)c21
inactive: Potency [15] | Potency [2] | Potency [3] | Potency [4] | Potency [8] | Potency [18] | Potency [9] | Potency [20] | Potency [10] | Potency [11] | Potency [12] | Potency [13] | Potency [14]
active: Potency [19] 43.3 µM | Potency [17] 17.2 µM | Potency [7] 30.6 µM

CCCCCCOC(=O)c1ccc(O)cc1
inactive: Potency [15] | Potency [19] | Potency [2] | Potency [3] | outcome [5] | Potency [6] | Potency [7] | Potency [9] | Potency [20] | Potency [10] | Potency [11] | Potency [12] | Potency [13] | Potency [14]
active: Potency [17] 48.6 µM | Potency [4] 27.3 µM | Potency [18] 38.6 µM and 21.7 µM
